PLK1 PBD inh = qHTS for Inhibitors of PLK1-PDB (polo-like kinase 1 - polo-box domain): Primary Screen. Plk1 PBD binding of FITC phosphopeptide, fluorescence polarization. Potency, µM, inactives show max response, negative = inhibition, most hits filed as inhibitors. hit rate 2.8% among 360,000. AID 720504, 2013; also: series mostly up to about 57 µM; nearly all actives have a fitted effect of over 65% in size
TDP1 cell CPT = qHTS for Inhibitors of human tyrosyl-DNA phosphodiesterase 1 (TDP1): qHTS in cells in presence of CPT | chicken DT40 Tdp1-/-;hTDP1 cells + 20 nM CPT, ATP luminescence, 48 h | Potency, µM (highest dose often 46.2 µM), for inactives: top-dose activity change, negative = growth inhibition, actives largely listed as inhibitors | hit rate 12% among 420,000; also: nearly all actives have a fitted effect of over 55% in size
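Chicken DT40 Tdp1-/- cells stably complemented with human TDP1 were seeded at 400 cells/well in medium containing 20 nM camptothecin, exposed to pin-transferred compounds, and grown at 37 °C for at least 48 hr. Viability was read as ATP luminescence.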
TDP1 inh = qHTS Assay for Inhibitors of Tyrosyl-DNA Phosphodiesterase (TDP1); Tyrosyl-DNA phosphodiesterase 1 (Homo sapiens), Q9NUW8; recombinant TDP1, AlphaScreen DNA substrate cleavage; Potency, µM (series often up to 130 µM), for inactives: at the highest dose activity change, negative = inhibition, actives largely listed as inhibitors; hit rate 0.28% among 350,000; AID 485290, 2010; also: nearly all actives have a fitted effect of over 40% in size
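Here, a 5' biotin and 3' phosphotyrosine-FITC DNA oligonucleotide reports Tdp1 activity: intact substrate bridges AlphaScreen beads, while cleavage leaves a 3' phosphate and drops signal. All incubations at room temperature.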
TDP1 cell noCPT = qHTS for Inhibitors of human tyrosyl-DNA phosphodiesterase 1 (TDP1): qHTS in cells in absence of CPT; hit rate 15% among 420,000; Potency, µM (titrated, usually from 46.2 µM), for the others: top-dose activity change, negative = growth inhibition, usual class: inhibitors; DT40 Tdp1-/- hTDP1 cells, no CPT, ATP luminescence, 48 h; also: nearly all actives have a fitted effect of over 55% in size
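Growth kinetics read by CellTiter-Glo luminescence after ≥48 hr at 37 °C. Cells: DT40 Tdp1-/- stably carrying human TDP1, 400 per well, compound exposure in the absence of CPT (DMSO vehicle).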
VDR inh = Inhibitors of the vitamin D receptor (VDR): qHTS. hit rate 0.93% among 400,000. Potency, µM, without a hit: max response, negative = inhibition, most hits filed as inhibitors. Vitamin D3 receptor (Homo sapiens), P11473. VDR-SRC2-3 peptide fluorescence polarization, 2 h. AID 504847, 2011
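Measured by FP: displacement of SRC2-3 coactivator peptide from VDR by library compounds, following a two-hour ambient incubation.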
KAT2A inh = qHTS Assay for Inhibitors of GCN5L2 | Histone acetyltransferase KAT2A (Homo sapiens), Q92830 | GCN5L2 HAT assay, ThioGlo1 CoA-SH fluorescence | Potency, µM (doses to about 58.9 µM), for inactives: at the top dose activity change, negative = inhibition, actives largely listed as inhibitors | hit rate 0.21% among 390,000
Target sequence (Q92830 whole entry, looked up): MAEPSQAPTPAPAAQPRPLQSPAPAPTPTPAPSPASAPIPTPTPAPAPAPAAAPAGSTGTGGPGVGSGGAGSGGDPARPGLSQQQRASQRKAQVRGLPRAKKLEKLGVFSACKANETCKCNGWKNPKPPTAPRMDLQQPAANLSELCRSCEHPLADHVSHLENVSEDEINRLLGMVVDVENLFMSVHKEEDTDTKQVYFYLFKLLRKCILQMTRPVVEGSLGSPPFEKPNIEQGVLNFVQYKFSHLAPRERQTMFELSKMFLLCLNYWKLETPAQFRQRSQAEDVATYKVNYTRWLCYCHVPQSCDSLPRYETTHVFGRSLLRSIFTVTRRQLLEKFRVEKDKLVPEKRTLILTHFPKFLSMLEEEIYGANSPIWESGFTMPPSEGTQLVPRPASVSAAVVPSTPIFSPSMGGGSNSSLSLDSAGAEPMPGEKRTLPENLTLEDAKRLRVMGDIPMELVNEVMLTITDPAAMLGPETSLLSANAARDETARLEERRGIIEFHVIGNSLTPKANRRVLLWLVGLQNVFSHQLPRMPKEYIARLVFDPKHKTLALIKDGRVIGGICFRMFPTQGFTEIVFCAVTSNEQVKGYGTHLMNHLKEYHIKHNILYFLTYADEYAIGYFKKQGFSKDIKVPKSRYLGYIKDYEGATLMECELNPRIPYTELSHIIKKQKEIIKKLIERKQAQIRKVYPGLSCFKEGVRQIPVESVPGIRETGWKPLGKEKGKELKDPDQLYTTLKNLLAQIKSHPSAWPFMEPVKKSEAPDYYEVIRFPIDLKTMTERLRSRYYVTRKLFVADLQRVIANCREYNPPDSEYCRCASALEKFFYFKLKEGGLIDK
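Compounds, pin-transferred from DMSO stocks, meet 20nM GCN5L2 for 15 min before the reaction begins with H3(1-25) peptide (75uM) and acetyl-CoA (70uM). Thiol-reactive ThioGlo1 reports CoA release over 20 min at room temperature.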
* marks the source's active call; other numbers are inactive results; ? = inconclusive; / = no result given; [ ] = dose if it differs, or a comment. This is a sample that favours compounds with a hit; in the whole collection about 18% have one here. Calls follow the shape of the dose curve; as a rule, active = well fitted curve in the direction sought with a large enough effect; inconclusive = small, poorly fitted or top-dose-only effect, or another doubt; inactive = no such curve, though single readings can be large; an effect the other way counts as inactive or inconclusive. % is scaled to controls: 0 for no effect and ±100 for the full control effect; potency is read from the fitted curve at half-maximal effect.

SMILES	PLK1 PBD inh	TDP1 cell CPT	TDP1 inh	TDP1 cell noCPT	VDR inh	KAT2A inh
O=c1ccn(C2CCCO2)c(=O)[nH]1 (centres undefined)	-4%	-29%	/	15µM*	-29%	/
CCCCC[C@@H](/C=C/C1C(=O)C=C[C@H]1C/C=C\CCCC(=O)O)OC(C)=O (some centres undefined)	?	21µM*	/	23µM*	79µM*	/
CCN(CC)C(=O)CSc1nnc(COc2cccc(C)c2)n1C	/	/	-7%	/	/	-5%
Cn1cc(C(=O)N2CCN(c3cccc(C(F)(F)F)c3)CC2)c2c3ccccc3n(C)c2c1=O	/	23µM*	6%	16µM*	-6%	-10%
Cc1ccccc1OCCSc1nnc(-c2cccs2)o1	/	-23%	/	?	2%	-18%
CCc1ccccc1NC(=S)N1CCNC(=O)C1CC(=O)OC (centres undefined)	21µM*	?	0%	?	-18%	-7%
NC(=O)C1CC(=O)N(c2ccc(OCc3ccc(Cl)c(Cl)c3)cc2)C1 (centres undefined)	3%	23µM*	/	?	/	/
Cc1ccc(-c2cc3c(N4CCN(c5cc(C)ccc5C)CC4)nccn3n2)cc1	/	23µM*	5%	21µM*	-17%	-7%
CN1CCC(NC(=O)Nc2ccc(Br)cc2)CC1	4%	-15%	-1%	?	-17%	-3%
CC(C)=CCC/C(C)=C/CNC(=O)C[C@H]1C[C@H](C(=O)N2CCOCC2)[C@@]2(C)c3[nH]c4cc(CCC(=O)N(C)C)ccc4c3CCN2C1=O	-5%	23µM*	0%[56.1 µM]	16µM*	0%	2%
CCc1ccc(NC(=O)C(=O)NCCOc2ccccc2Cl)cc1	-11%	16µM*	0%	23µM*	-14%	-7%
CN(C)CC(=O)Nc1ccc2c(c1)[C@H]1C[C@H](CC(=O)NCc3ccc4c(c3)OCO4)O[C@H](CO)[C@H]1O2	-12%	-3%	/	-15%	/	/
C/C(=N\NC(=O)Cc1ccccc1)c1cccs1	-14%	-6%	-2%	2%	10%	1%
CCC1CCCCN1S(=O)(=O)c1cc2c(cc1C)NC(=O)CO2 (centres undefined)	/	?	3%	?	3%	-10%
CC1(C(=O)Nc2cccc(Oc3ccccc3)c2)CCN1Cc1ccccc1OC(F)F (centres undefined)	-7%	?	/	?	/	/
C=CCn1c(C)nnc1SCC(=O)Nc1nccs1	-6%	8%	5%	17%	10%	2%
Cc1ccc(NC(=O)NCCOCCn2c(=O)oc3ccccc32)cc1F	/	5.8µM*	0%	5.8µM*	8%	-4%
Cc1cccc(C)c1OCC1CNC(=O)O1 (centres undefined)	27µM*	?	/	?	-13%	-17%
Cc1ccc(OC(C)C(=O)Nc2nonc2-c2ccc(Br)cc2)cc1C (centres undefined)	/	?	9%	18µM*	9%	1%
CC(C)OC(=O)c1cc2c(OCC(O)CNC(C)(C)C)cccc2[nH]1 (centres undefined)	/	?	/	-52%	/	/
CC(C)c1ccc(NC(=O)Nc2nc(C(N)C3CCCCC3)cs2)cc1 (centres undefined)	-4%	?	/	?	/	/
Cc1ccc(S(=O)(=O)c2nc(-c3cccs3)oc2NCCCN(C)C)cc1	-6%	4%	0%	3%	-4%	-2%
